PubChem BioAssay (NCATS)
Records with an inconclusive call do not appear. Entries that show only a call come without a potency. Activity calls are given as the source filed them. Calls follow the shape of the dose curve; as a rule, active = well fitted inhibition curve with a large enough effect in the repeat runs; inconclusive = weak or mixed curves; inactive = flat fitted curve, though single readings scatter.

Molecular target: Cytochrome P450 2D6 (Homo sapiens) (UniProt P10635)
Test: Cytochrome P450 family 2 subfamily D member 6 (CYP2D6) small molecule antagonists: luciferase biochemical (cell-free) qHTS assay (AID 1645840); also: nearly all actives have a fitted effect of over 55% in size
Conditions: P450-Glo CYP2D6 enzyme, luciferin luminescence, 1 h; series mostly up to 57.4 µM
Outline: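 P450-Glo luminescent screen: recombinant CYP2D6 enzyme–proluciferin substrate mix preincubated with compound 10 min at room temperature, then NADPH regeneration added for 1 h at room temperature. Detection reagent added for 20 min; luciferin light read as relative luminescence units.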
Potency is read from the fitted curve at half-maximal effect.

Cytochrome P450 2D6 (Homo sapiens), sequence (P10635 whole entry, looked up): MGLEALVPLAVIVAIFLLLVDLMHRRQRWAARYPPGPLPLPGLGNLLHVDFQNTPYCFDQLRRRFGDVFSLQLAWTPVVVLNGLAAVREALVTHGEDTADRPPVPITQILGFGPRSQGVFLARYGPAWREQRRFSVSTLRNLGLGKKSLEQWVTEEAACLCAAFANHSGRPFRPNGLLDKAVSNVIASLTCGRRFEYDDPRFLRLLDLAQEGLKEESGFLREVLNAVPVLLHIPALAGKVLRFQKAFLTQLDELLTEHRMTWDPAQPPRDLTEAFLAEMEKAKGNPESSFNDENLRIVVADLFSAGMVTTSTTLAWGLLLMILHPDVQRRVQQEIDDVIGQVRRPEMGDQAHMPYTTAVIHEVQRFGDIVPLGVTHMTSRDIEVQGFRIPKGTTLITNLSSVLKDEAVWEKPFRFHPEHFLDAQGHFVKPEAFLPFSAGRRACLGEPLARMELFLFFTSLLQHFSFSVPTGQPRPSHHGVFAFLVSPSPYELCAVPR

Row | SMILES | Potency
1 | Oc1cn2c(n1)Nc1ccc(Cl)c(Cl)c1C2 | inactive
2 | Cc1ncc(COP(=O)(O)O)c(C=O)c1O | inactive
3 | CC(=O)O[C@@]12CO[C@@H]1C[C@H](O)[C@@]1(C)C(=O)[C@H](O)C3=C(C)[C@@H](OC(=O)[C@H](O)[C@@H](NC(=O)OC(C)(C)C)c4ccccc4)C[C@@](O)([C@@H](OC(=O)c4ccccc4)[C@H]21)C3(C)C | inactive
4 | CCOc1ccc2ccccc2c1C(=O)N[C@@H]1C(=O)N2[C@@H]1SC(C)(C)[C@@H]2C(=O)O | inactive
5 | CC(=O)Oc1ccc(C2(c3ccc(OC(C)=O)cc3)C(=O)Nc3ccccc32)cc1 | inactive
6 | CC(=O)Nc1ccc(/C=N/NC(N)=S)cc1 | inactive
7 | O=C1NS(=O)(=O)c2ccccc21 | inactive
8 | Cc1c(Cl)cccc1Nc1ccccc1C(=O)O | inactive
9 | CC(O)CN(CCN(CC(C)O)CC(C)O)CC(C)O (configuration not stated) | inactive
10 | CC[N+](CC)(CC)CCOc1ccc(/C=C/c2ccccc2)cc1 | 0.617 µM (active)
11 | CC/C=C(\C(=O)N[C@@H]1C(=O)N2C(C(=O)OCOC(=O)C(C)(C)C)=C(COC(N)=O)CS[C@H]12)c1csc(N)n1 | inactive
12 | O=C(O)[C@H](O)c1ccccc1 | inactive
13 | O=c1cc[nH]c(=S)[nH]1 | inactive
14 | COc1ccc2cc1Oc1ccc(cc1)C[C@H]1c3c(cc4c(c3Oc3cc5c(cc3OC)CCN(C)[C@@H]5C2)OCO4)CCN1C | 17.4 µM (active)
15 | [Cl][In]([Cl])[Cl] | inactive
16 | CSc1ccc2c(c1)C(N1CCN(C)CC1)Cc1ccccc1S2 (configuration not stated) | 0.55 µM (active)
17 | Cc1c(O)cccc1C(=O)N[C@@H](CSc1ccccc1)[C@H](O)CN1C[C@H]2CCCC[C@H]2C[C@H]1C(=O)NC(C)(C)C | 3.47 µM (active)
18 | CN1CCN(C2Cc3ccccc3Sc3ccc(Cl)cc32)CC1 (configuration not stated) | 0.121 µM (active)
19 | CS(=O)(=O)c1ccc([C@@H](O)[C@@H](CF)NC(=O)C(Cl)Cl)cc1 | inactive
20 | c1ccc(CN(CC2=NCCN2)c2ccccc2)cc1 | 1.74 µM (active)
21 | Cc1cc(N)c2ccccc2[n+]1CCCCCCCCCC[n+]1c(C)cc(N)c2ccccc21 | 5.35 µM (active)
22 | CCCCN(CCCC)CCCOC(=O)c1ccc(N)cc1 | 0.0309 µM (active)
